# Results from paper PMC7862700, “An all-to-all approach to the identification of sequence-specific readers for epigenetic DNA modifications on cytosine”.
# What was measured:
# Experiment in all cases: DAPPL (digital affinity profiling via proximity ligation, sequencing); 10 mM Tris-HCl pH 7.5, 50 mM NaCl, 1 mM DTT, 4% glycerol, room temperature, 30 min; GST-TFs on glutathione beads, 16-mer random dsDNA library, 0.1% formaldehyde crosslink after washing; high values mean tight binding
# FLI1 = target: T1, FLI1 (Homo sapiens, UniProt Q01543 1-452); details: protein: recombinant; tags: N-terminal GST; dsDNA, one strand shown
# T1 sequence: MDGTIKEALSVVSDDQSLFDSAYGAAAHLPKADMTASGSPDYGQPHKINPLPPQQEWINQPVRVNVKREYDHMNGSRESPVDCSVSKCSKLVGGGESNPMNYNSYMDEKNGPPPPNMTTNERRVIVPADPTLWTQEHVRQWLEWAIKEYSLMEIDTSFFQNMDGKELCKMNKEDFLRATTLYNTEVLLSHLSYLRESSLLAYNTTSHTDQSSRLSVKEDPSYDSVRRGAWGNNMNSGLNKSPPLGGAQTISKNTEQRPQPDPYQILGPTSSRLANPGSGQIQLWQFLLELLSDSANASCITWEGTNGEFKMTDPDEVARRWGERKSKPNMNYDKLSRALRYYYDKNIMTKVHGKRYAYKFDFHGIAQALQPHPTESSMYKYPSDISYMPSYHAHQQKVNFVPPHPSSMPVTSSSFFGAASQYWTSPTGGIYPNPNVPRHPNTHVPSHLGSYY
# Summary of the method: (§1)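 Human transcription factors were made in yeast as GST fusions, captured on glutathione beads and barcoded with DNA. With a tag-only sample included, the pool was incubated with 200 nmole of a random double-stranded 16-mer DNA library in Tris/NaCl/DTT/glycerol buffer at room temperature for 30 min, then crosslinked with 0.1% formaldehyde after washing, ligated by proximity, amplified and sequenced. For binding signal, each hexamer's read frequency for a factor is divided by its frequency for the tag-only sample.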
# ELK1 = target: T2, ELK1 (Homo sapiens, UniProt P19419 1-428); details: protein: recombinant; tags: N-terminal GST; dsDNA, one strand shown
# T2 sequence: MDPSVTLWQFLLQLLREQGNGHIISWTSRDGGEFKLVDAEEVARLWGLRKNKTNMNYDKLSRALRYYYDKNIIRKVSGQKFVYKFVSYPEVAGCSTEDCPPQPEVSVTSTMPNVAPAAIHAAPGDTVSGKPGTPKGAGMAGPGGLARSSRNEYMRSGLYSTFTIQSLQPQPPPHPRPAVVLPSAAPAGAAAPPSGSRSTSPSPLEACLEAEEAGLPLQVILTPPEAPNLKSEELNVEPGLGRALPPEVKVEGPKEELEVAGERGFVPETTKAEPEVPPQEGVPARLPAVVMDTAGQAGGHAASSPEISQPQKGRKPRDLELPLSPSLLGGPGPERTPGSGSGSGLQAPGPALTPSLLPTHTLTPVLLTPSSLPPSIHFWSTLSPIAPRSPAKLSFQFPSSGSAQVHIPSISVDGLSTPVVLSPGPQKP
# Summary of the method: as §1
# GABPA = target: T3, GABPA (Homo sapiens, UniProt Q06546 1-454); details: protein: recombinant; tags: N-terminal GST; dsDNA, one strand shown
# T3 sequence: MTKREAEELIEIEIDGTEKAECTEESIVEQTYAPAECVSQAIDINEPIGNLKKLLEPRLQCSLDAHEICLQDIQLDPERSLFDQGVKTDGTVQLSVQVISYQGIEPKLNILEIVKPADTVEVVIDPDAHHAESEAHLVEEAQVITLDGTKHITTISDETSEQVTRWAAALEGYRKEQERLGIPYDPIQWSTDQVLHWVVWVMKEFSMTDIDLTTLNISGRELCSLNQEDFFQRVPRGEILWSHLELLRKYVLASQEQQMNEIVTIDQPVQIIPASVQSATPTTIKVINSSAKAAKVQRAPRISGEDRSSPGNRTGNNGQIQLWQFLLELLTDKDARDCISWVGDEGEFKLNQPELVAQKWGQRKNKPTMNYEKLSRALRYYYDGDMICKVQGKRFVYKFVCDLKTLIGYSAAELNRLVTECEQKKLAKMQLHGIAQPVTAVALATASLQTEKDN
# Summary of the method: as §1
# ERG = target: T4, ERG (Homo sapiens, UniProt P11308 1-479); details: protein: recombinant; tags: N-terminal GST; dsDNA, one strand shown
# T4 sequence: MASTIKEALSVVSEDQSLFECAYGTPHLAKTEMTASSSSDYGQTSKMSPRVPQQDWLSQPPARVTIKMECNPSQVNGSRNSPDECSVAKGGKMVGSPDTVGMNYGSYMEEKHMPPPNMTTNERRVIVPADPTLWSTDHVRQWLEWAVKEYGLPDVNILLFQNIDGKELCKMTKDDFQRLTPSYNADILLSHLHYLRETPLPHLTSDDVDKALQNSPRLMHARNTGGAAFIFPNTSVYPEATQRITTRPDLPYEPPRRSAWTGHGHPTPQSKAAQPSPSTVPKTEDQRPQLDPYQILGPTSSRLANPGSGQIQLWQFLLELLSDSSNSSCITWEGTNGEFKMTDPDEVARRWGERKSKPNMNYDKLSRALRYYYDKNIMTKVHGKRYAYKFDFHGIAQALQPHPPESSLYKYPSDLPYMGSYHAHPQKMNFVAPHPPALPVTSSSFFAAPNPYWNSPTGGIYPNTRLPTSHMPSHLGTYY
# Summary of the method: as §1
# ELF1 = ELF1 (Homo sapiens, UniProt P32519 1-619); details: protein: recombinant; tags: N-terminal GST; dsDNA, one strand shown
# Summary of the method: as §1
# EHF = target: T5, EHF (Homo sapiens, UniProt Q9NZC4 1-300); details: protein: recombinant; tags: N-terminal GST; dsDNA, one strand shown
# T5 sequence: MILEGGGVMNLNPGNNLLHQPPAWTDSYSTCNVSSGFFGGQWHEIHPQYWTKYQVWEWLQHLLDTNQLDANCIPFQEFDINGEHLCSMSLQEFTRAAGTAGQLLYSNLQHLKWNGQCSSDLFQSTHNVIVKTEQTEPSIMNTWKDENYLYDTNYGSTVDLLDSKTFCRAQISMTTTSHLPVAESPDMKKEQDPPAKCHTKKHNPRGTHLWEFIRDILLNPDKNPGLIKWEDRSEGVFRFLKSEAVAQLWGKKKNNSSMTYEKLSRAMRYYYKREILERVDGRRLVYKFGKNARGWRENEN
# Summary of the method: as §1
# SPI1 = SPI1 (Homo sapiens, UniProt P17947 1-270); details: protein: recombinant; tags: N-terminal GST; dsDNA, one strand shown
# Summary of the method: as §1
# SPIB = SPIB (Homo sapiens, UniProt Q01892 1-262); details: protein: recombinant; tags: N-terminal GST; dsDNA, one strand shown
# Summary of the method: as §1
# ELK3 = target: T6, ELK3 (Homo sapiens, UniProt P41970 1-407); details: protein: recombinant; tags: N-terminal GST; dsDNA, one strand shown
# T6 sequence: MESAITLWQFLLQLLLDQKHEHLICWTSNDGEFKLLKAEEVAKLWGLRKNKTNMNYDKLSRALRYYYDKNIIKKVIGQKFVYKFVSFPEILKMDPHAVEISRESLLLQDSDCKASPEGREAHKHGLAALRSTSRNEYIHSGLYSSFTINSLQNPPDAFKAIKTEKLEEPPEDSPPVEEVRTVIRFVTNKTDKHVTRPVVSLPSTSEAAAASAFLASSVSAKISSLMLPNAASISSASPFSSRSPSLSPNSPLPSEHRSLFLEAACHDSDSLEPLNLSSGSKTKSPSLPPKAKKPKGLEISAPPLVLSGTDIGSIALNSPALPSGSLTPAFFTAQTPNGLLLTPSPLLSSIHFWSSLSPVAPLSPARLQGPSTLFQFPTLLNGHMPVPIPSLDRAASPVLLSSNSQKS
# Summary of the method: as §1
# FEV = target: T7, FEV (Homo sapiens, UniProt Q99581 1-238); details: protein: recombinant; tags: N-terminal GST; dsDNA, one strand shown
# T7 sequence: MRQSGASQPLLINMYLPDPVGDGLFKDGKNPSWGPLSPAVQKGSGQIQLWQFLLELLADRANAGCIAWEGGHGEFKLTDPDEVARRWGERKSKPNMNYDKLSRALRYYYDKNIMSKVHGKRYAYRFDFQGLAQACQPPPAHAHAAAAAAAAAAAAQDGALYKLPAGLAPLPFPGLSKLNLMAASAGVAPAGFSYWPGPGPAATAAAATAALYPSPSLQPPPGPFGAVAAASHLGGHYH
# Summary of the method: as §1
# ETV5 = ETV5 (Homo sapiens, UniProt P41161 1-510); details: protein: recombinant; tags: N-terminal GST; dsDNA, one strand shown
# Summary of the method: as §1
# HSF1 = HSF1 (Homo sapiens, UniProt Q00613 1-529); details: protein: recombinant; tags: N-terminal GST; chain copies: 3; dsDNA, one strand shown
# Summary of the method: as §1
# SPIC = target: T8, SPIC (Homo sapiens, UniProt Q8N5J4 1-248); details: protein: recombinant; tags: N-terminal GST; dsDNA, one strand shown
# T8 sequence: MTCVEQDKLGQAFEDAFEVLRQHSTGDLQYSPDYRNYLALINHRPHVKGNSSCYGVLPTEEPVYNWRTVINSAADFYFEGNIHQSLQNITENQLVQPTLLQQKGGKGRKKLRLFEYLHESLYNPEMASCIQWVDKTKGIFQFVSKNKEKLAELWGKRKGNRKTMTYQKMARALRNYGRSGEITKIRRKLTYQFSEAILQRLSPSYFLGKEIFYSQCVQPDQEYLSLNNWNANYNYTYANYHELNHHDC
# Summary of the method: as §1
# ELF4 = ELF4 (Homo sapiens, UniProt Q99607 1-663); details: protein: recombinant; tags: N-terminal GST; dsDNA, one strand shown
# Summary of the method: as §1
# ELK4 = target: T9, ELK4 (Homo sapiens, UniProt P28324-2 1-405); details: protein: recombinant; tags: N-terminal GST; dsDNA, one strand shown
# T9 sequence: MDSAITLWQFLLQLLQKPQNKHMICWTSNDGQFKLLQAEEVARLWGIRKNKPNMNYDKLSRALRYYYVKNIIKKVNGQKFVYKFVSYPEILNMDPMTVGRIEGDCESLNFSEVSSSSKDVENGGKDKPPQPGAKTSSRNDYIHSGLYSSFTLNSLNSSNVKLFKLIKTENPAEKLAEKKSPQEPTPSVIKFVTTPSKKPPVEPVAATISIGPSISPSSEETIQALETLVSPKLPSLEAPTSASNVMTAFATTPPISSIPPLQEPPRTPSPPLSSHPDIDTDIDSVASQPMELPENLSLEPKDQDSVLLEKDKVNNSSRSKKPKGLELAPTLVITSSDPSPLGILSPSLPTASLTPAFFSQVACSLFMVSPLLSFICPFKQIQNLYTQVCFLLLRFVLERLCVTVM
# Summary of the method: as §1
# ETV2 = target: T10, ETV2 (Homo sapiens, UniProt O00321 1-342); details: protein: recombinant; tags: N-terminal GST; dsDNA, one strand shown
# T10 sequence: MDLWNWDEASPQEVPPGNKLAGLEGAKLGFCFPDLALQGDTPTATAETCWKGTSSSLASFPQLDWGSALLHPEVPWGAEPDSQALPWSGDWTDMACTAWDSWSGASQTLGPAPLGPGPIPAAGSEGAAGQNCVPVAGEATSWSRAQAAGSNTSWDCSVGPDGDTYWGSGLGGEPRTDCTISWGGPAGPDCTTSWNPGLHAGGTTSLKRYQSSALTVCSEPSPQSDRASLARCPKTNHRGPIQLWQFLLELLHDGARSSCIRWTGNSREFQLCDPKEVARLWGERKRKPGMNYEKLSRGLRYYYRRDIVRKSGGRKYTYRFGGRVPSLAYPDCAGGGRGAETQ
# Summary of the method: as §1
# ELF3 = target: T11, ELF3 (Homo sapiens, UniProt P78545 1-371); details: protein: recombinant; tags: N-terminal GST; dsDNA, one strand shown
# T11 sequence: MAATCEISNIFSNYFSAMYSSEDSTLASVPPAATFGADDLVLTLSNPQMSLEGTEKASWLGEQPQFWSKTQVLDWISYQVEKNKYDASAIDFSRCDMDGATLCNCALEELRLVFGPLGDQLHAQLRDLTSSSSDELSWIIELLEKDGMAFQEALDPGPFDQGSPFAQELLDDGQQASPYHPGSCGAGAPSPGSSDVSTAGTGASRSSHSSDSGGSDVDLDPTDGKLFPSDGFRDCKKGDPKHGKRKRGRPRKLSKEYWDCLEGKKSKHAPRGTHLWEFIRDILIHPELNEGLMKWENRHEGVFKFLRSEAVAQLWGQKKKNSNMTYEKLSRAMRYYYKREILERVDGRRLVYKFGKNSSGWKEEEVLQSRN
# Summary of the method: as §1
# CRX = CRX (Homo sapiens, UniProt O43186 1-299); details: protein: recombinant; tags: N-terminal GST; dsDNA, one strand shown
# Summary of the method: as §1
# ETV1 = ETV1 (Homo sapiens, UniProt P50549 1-477); details: protein: recombinant; tags: N-terminal GST; dsDNA, one strand shown
# Summary of the method: as §1
# Sequence of HSF1 (Q00613 whole entry): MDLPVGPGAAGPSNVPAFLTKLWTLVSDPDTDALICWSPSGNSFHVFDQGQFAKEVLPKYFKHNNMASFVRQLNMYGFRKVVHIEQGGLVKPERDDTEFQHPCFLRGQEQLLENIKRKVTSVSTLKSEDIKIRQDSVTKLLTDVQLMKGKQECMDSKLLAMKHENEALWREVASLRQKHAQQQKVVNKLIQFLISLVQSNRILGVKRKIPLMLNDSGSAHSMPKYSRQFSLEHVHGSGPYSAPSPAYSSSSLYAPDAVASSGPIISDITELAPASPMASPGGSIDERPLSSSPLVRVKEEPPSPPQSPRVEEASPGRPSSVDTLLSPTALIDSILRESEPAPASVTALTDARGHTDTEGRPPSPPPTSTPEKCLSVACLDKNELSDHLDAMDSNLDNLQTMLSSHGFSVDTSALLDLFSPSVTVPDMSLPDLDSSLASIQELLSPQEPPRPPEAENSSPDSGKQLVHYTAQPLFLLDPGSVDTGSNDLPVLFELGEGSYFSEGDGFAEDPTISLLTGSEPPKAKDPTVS
# Sequence of ELF1 (P32519 whole entry): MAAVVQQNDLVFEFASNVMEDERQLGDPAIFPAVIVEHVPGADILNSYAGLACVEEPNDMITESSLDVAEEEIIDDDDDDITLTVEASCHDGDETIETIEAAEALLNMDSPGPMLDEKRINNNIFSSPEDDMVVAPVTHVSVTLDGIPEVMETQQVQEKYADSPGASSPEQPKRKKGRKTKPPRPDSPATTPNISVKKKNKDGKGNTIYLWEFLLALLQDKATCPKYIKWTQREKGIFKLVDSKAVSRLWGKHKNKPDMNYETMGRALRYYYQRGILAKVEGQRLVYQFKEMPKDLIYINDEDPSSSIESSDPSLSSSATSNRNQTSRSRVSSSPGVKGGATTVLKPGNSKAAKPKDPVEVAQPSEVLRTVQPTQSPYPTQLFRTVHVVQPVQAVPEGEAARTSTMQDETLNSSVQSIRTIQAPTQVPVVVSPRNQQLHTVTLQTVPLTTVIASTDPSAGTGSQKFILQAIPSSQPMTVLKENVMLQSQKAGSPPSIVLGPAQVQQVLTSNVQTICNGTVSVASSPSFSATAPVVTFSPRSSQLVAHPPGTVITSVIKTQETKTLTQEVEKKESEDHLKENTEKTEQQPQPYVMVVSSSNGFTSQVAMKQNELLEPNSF
# Sequence of ETV1 (P50549 whole entry): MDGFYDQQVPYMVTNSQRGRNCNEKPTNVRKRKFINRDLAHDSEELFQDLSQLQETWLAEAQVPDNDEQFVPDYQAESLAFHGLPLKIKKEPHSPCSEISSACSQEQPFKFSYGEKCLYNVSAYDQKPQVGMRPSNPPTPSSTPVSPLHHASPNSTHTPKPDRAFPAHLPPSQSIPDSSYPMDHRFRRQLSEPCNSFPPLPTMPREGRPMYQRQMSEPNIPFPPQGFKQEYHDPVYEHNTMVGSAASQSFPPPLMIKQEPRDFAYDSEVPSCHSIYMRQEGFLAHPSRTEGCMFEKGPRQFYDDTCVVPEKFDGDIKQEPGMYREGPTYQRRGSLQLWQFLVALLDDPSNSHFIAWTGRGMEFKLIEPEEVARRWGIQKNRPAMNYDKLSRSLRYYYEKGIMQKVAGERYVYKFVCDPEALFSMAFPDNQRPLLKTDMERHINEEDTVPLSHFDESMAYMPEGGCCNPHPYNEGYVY
# Sequence of ETV5 (P41161 whole entry): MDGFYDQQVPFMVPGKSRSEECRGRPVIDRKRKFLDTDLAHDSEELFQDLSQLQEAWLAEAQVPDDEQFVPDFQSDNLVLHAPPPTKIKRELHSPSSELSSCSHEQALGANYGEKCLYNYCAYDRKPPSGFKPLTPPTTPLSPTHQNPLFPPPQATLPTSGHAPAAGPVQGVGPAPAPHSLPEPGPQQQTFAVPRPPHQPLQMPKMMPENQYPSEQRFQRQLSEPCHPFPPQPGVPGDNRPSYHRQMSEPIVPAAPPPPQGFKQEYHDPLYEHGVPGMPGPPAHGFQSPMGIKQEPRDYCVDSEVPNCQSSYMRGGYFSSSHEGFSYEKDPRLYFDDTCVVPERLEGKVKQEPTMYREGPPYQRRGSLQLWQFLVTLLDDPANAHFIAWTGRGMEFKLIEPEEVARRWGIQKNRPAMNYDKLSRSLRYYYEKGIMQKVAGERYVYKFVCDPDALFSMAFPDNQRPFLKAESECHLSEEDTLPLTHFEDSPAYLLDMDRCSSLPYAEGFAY
# Sequence of SPIB (Q01892 whole entry): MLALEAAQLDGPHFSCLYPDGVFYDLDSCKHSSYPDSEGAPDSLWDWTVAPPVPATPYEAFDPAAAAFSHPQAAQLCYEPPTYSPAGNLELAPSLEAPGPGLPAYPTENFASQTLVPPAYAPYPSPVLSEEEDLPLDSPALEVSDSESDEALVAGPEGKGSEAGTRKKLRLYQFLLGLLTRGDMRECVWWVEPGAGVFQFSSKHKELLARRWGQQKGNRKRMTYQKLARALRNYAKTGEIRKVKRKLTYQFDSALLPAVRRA
# Sequence of CRX (O43186 whole entry): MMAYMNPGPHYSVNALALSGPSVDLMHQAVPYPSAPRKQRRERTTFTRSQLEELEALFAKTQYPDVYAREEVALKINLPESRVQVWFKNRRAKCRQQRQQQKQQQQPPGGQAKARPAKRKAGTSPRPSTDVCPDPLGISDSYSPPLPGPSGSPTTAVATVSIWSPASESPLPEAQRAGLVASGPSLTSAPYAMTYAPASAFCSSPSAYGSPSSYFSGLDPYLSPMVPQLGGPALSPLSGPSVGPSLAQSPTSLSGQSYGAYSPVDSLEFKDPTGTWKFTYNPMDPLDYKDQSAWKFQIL
# Sequence of ELF4 (Q99607 whole entry): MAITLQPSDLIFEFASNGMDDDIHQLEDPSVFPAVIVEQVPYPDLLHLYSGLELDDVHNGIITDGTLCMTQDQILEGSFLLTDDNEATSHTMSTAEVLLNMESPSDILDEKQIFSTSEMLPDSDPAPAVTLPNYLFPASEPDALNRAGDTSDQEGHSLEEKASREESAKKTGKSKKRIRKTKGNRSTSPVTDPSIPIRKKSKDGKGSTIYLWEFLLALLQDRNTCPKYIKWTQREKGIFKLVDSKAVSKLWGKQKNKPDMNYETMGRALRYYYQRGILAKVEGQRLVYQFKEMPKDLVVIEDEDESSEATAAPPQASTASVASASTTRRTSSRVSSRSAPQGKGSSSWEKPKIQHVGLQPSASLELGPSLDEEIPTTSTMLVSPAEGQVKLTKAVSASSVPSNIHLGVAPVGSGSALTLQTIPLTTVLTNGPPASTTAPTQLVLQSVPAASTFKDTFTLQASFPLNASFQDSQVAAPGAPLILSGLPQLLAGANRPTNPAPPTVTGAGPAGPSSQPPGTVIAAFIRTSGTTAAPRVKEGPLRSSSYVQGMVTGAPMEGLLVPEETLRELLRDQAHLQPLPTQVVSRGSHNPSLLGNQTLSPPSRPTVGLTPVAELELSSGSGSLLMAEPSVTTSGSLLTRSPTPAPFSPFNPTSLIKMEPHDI
sequence,measurement,setting,value
TGTATC,binding signal,FLI1,"1.65 fold enrichment (6-mer frequency, TF over GST control)"
same,binding signal,ELK1,"1.39 fold enrichment (6-mer frequency, TF over GST control)"
same,binding signal,GABPA,"1.45 fold enrichment (6-mer frequency, TF over GST control)"
same,binding signal,ERG,"1.39 fold enrichment (6-mer frequency, TF over GST control)"
same,binding signal,ELF1,"1.38 fold enrichment (6-mer frequency, TF over GST control)"
same,binding signal,EHF,"1.36 fold enrichment (6-mer frequency, TF over GST control)"
same,binding signal,SPI1,"1.37 fold enrichment (6-mer frequency, TF over GST control)"
same,binding signal,SPIB,"1.45 fold enrichment (6-mer frequency, TF over GST control)"
same,binding signal,ELK3,"1.44 fold enrichment (6-mer frequency, TF over GST control)"
same,binding signal,FEV,"1.41 fold enrichment (6-mer frequency, TF over GST control)"
same,binding signal,ETV5,"1.4 fold enrichment (6-mer frequency, TF over GST control)"
same,binding signal,HSF1,"1.16 fold enrichment (6-mer frequency, TF over GST control)"
same,binding signal,SPIC,"1.46 fold enrichment (6-mer frequency, TF over GST control)"
same,binding signal,ELF4,"1.44 fold enrichment (6-mer frequency, TF over GST control)"
same,binding signal,ELK4,"1.46 fold enrichment (6-mer frequency, TF over GST control)"
same,binding signal,ETV2,"1.36 fold enrichment (6-mer frequency, TF over GST control)"
same,binding signal,ELF3,"1.41 fold enrichment (6-mer frequency, TF over GST control)"
same,binding signal,CRX,"1.15 fold enrichment (6-mer frequency, TF over GST control)"
same,binding signal,ETV1,"1.37 fold enrichment (6-mer frequency, TF over GST control)"
